Compound activity from PubChem.
PLC-beta3 inh – human PLC-beta3 inhibitors, primary screen, biochemical, fluorescence; inhibition, % at 12.2 µM; actives 0.18% (n = 370,000); 1-phosphatidylinositol 4,5-bisphosphate phosphodiesterase beta-3 (Homo sapiens), Q01970; AID 720704, 2013; Purified PLC-beta3, fluorogenic substrate; in the data active means inhibition above about 11%;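 further: 0% = median of compound wells on plate and 100% = full blocker control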
LEDGF integ inh – blockers of LEDGF/p75-dependent integrase strand transfer – biochemical, TR-FRET, high throughput, primary screen. TR-FRET IN-LEDGF/p75 DNA integration, Eu/Cy5. inhibition, % at 3.7 µM. actives 0.64% (n = 370,000). AID 743269, 2014;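 active means inhibition above the screen-wide mean plus 3 SD, cut at about 13% in these data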;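 further: signal is the Cy5 over europium emission ratio at 671 and 618 nm; 0% = plate median of compound wells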
MBD2 inh – inhibitors of MBD2 binding to methylated DNA, primary screen, biochemical, TR-FRET, DNA-binding domain, human; MBD2 binding to methylated oligonucleotide; inhibition, % at 4.4 µM; actives 0.31% (n = 370,000); AID 686964, 2013; in the data active means inhibition above about 13%
Target sequence (Q9UBB5 whole entry, looked up, the tested form may be a part): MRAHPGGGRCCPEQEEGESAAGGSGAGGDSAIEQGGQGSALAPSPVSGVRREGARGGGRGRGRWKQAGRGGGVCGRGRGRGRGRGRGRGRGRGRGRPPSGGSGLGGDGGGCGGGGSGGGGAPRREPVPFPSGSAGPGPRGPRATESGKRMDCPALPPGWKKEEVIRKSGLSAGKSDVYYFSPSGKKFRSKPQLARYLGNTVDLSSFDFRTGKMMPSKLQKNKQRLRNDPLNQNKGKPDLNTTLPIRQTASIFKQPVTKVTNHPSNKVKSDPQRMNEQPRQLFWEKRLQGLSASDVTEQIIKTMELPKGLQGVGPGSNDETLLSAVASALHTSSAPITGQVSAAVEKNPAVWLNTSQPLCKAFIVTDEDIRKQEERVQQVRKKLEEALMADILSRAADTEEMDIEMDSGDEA
UHRF1 binding – UHRF1 methylated DNA binding inhibitors, primary screen, counter-screen for MBD2 inhibitor project, biochemical, TR-FRET, human UHRF1, single concentration; actives 0.75% (n = 370,000); UHRF1 binding to methylated oligo; AID 687016, 2013; E3 ubiquitin-protein ligase UHRF1 (Homo sapiens), Q96T88; inhibition, % at 4.4 µM; in the data active means inhibition above about 21%;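 further: UHRF1 SRA domain binding a hemimethylated CpG hairpin DNA probe; 0% = median of test compound wells and 100% = reference inhibitor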
PLC-gamma1 inh – PLC-gamma1 enzyme inhibitors, primary screen, biochemical, fluorescence, purified enzyme | actives 0.84% (n = 370,000) | inhibition, % at 12.2 µM | AID 720700, 2013 | fluorogenic substrate | 1-phosphatidylinositol 4,5-bisphosphate phosphodiesterase gamma-1 (Homo sapiens), P19174; in the data active means inhibition above about 9.5%
An asterisk follows results filed as active; i = inactive. Shown are actives, neighbours in structure and some others; about 2.4% of the full set was active somewhere.

SMILES | PLC-beta3 inh | LEDGF integ inh | MBD2 inh | UHRF1 binding | PLC-gamma1 inh
N#CC1=C(N)Oc2cc(N)ccc2C1c1ccc(Cl)cc1 (stereo not drawn) | -49 | 5 | -3 | -7 | -42
Cc1ccc(C(=O)O)cc1-c1ccc(/C=C2\SC(=O)N(CC(=O)Nc3ccccc3)C2=O)o1 | -34 | 3 | 6 | 22* | -37
Cc1cccc(NC(=O)CN2C(=O)N/C(=C\c3cccn3-c3cccc(C(=O)O)c3)C2=O)c1 | -3 | 10 | -3 | -1 | 0
CCN(C[C@H]1N[C@@](Cc2ccccc2)(C(=O)OC)[C@H]2C(=O)N(C)C(=O)[C@@H]12)S(=O)(=O)c1ccc(C(F)(F)F)cc1 | 2 | -3 | 3 | -1 | -1
N#Cc1ccc(-c2csc(NC3=NCCCCC3)n2)cc1 | -62 | 1 | 3 | 39* | -44
COc1ccc2c(c1)CNC2CS(=O)(=O)NCCc1ccccc1 (stereo not drawn) | -34 | -4 | -1 | -11 | -26
Cc1ccccc1N1C(=O)C(Oc2ccc(Cl)cc2)C1CNCCCOC(C)C (stereo not drawn) | 2 | 0 | 0 | 2 | 5
CCOc1ncccc1C(=O)Nc1ccc(F)c(Cl)c1 | 3 | 0 | 8 | 76* | 4
C=CCN(c1ccc(C(=O)NCCN2CCOCC2)cc1)S(C)(=O)=O | -3 | 3 | -2 | 29* | 2
Cc1ccc(C(=O)CSc2nnc(-c3ccccc3)n2-c2ccccc2)o1 | 4 | -1 | -3 | -1 | -2
O=C(CCc1ccccc1)N[C@H]1[C@H](OC(=O)c2cnccn2)CCC[C@]12C(=O)N(Cc1ccccc1)c1ccccc12 | -4 | 2 | 1 | 1 | 2
CCN(CC)C(=O)C1CCN(c2ncnc3c2cnn3-c2ccc(C)cc2C)CC1 | -2 | -2 | -2 | 3 | 2
Oc1ccc(N=Cc2ccc(-c3cccs3)s2)cc1 | i | 47* | -5 | 11 | i
FC(F)(F)c1ccccc1Cc1c(C2CCCCC2)nc2c3ccccc3ccn12 | -16 | 3 | 3 | 22* | -1
O=C(Nc1c(-c2ccc3c(c2)OCO3)[nH][nH]c1=O)c1ccccc1 | -24 | 7 | 1 | 9 | -17
CC1(C#CC[N+]2(C)CCCCC2)CCC2C(O1)c1ccccc1OC2(C)C (stereo not drawn) | -2 | 5 | 8 | 24* | 0
CC(C)(C)OC(=O)N1CCC[C@@H]1C(=O)N1CCC[C@@H]1C(=O)NCc1ccccc1 | 3 | 2 | 15* | 16 | 4
Cc1ccc(-n2c(-c3nn(C)cc3Cl)n[nH]c2=S)cc1 | 1 | 1 | 3 | 21* | 4
N#C/C(=C\c1c(N2CCCCCC2)nc2ccccn2c1=O)C(=O)NC1CCS(=O)(=O)C1 (stereo not drawn) | -13 | 2 | 12 | 24* | -7
Cc1ccc(-c2c[n+](CC(=O)Nc3ccc(C)cc3C)c3n2CCC3)cc1 | -4 | -4 | 0 | 37* | 2
NC(=O)COC(=O)CC1CC2CCC1C2 (stereo not drawn) | 2 | 12 | 2 | 21* | 2
COc1cc(NC(=O)C2CCCN(S(=O)(=O)c3cccc4cccnc34)C2)cc(OC)c1 (stereo not drawn) | -1 | 0 | 3 | 0 | -1
O=C(NCC(c1ccco1)N1CCN(c2ccccc2F)CC1)C(=O)NC1CCCCC1 (stereo not drawn) | 2 | 3 | 4 | 7 | 9.5*
Cc1ccc(-c2c[n+](CC(=O)Nc3nc(-c4ccc(F)cc4)cs3)c3n2CCC3)cc1 | 1 | -3 | 2 | 2 | 5
Cc1cc(NC(=O)CN2C(=O)NC(C)(c3ccccc3)C2=O)no1 (stereo not drawn) | 1 | 1 | 3 | 97* | 0
SMILES | PLC-beta3 inh | LEDGF integ inh | MBD2 inh | UHRF1 binding | PLC-gamma1 inh
Cc1ccc(S(=O)(=O)N2[C@H](CC(=O)c3cccc4ccccc34)OC[C@@H]2C(C)C)cc1 | 0 | 4 | 6 | 2 | 2
CC(C)C[C@@H](CNCC(=O)[C@H](CC(C)C)NC(=O)c1[nH]cnc1C(=O)N[C@@H](C)CN)NC(=O)c1nc[nH]c1C(=O)N[C@@H](C)C(=O)O | 1 | 1 | 3 | 23* | 0
Cc1ccc(C(=O)N[C@@H](C)CN2C3=NC[C@H](C(C)C)N3C[C@H]2Cc2ccc(O)cc2)cc1Br | -1 | -2 | -2 | 1 | 3
Cc1cccc(C)c1NC(=O)C1c2ccccc2OCC(=O)N1CC(F)(F)F (stereo not drawn) | 1 | 2 | 3 | 2 | 0
CC1CCN(C(=S)c2ccc3c(c2)OCO3)CC1 | 1 | 2 | 0 | 61* | 3
O=C(Nc1cccc(S(=O)(=O)C(F)F)c1)c1ccc(S(=O)(=O)N2CCCC2)cc1 | 1 | -2 | 2 | 2 | 0
O=C(/C=C/c1ccc(Cl)cc1)N1CCN(CCN2C(=O)c3cccc4cccc(c34)C2=O)CC1 | -7 | -1 | -2 | 31* | 3
COc1ccc(/C(C)=N/NC(=O)Cc2cc(=O)[nH][nH]2)cc1OC | 2 | 5 | -3 | -5 | 1
Cc1ccc(Nc2nc(C)c3c(n2)CC(C)CC3=O)c(C)c1 (stereo not drawn) | -27 | -1 | -6 | 28* | -20
CN=C1S/C(=C/c2cc(C)n(Cc3ccccc3)c2C)C(=O)N1C | -18 | 7 | -3 | -3 | -14
Cc1ccc(NC2=CC(=O)C(=O)c3ccccc32)c(C)c1 | -18 | 4 | -13 | -1 | -9
O=C(CCCSc1ccccc1)Nc1nc(-c2ccccn2)cs1 | -4 | 1 | -3 | -1 | -2
C/C(CC(=O)Nc1ccc(N(C)C)cc1)=N\NC(=O)Cc1csc(N)n1 | -3 | 21* | -2 | -9 | -3
CCC(=O)N1CCc2cc(Br)c(S(=O)(=O)N3CCC(C(=O)NCCCOC(C)C)CC3)cc21 | 3 | -3 | 2 | -2 | -1
CCN1CCN(CC(=O)Nc2cc(S(=O)(=O)N(CC)c3ccccc3)ccc2Cl)CC1 | 3 | 3 | 1 | 1 | 9.5*
CC1(C)CC1C(=O)Nc1ccc([N+](=O)[O-])cc1Br (stereo not drawn) | 4 | -2 | -4 | -3 | 4
O=C(COC(=O)CCc1c[nH]c2ccccc12)NCc1ccc2c(c1)OCO2 | 1 | 3 | -1 | 64* | -1
COc1ccc(CCC(=O)Nc2c(-c3ccc(N(C)C)cc3)[nH][nH]c2=O)cc1 | -249 | 28* | 12 | 17 | -157
CCC[C@@H](/C=C/C(=O)OC(C)(C)C)Sc1ccc(N)cc1 | 0 | -4 | 0 | -2 | 1
COc1ccccc1C(=O)COC(=O)c1ccc(N(C)C)cc1 | 0 | 1 | 3 | 100* | -1
O=S(=O)(c1ccc(Cl)nc1)N1CCc2ccccc21 | -5 | 1 | 2 | 42* | 2
Cc1ccc(C(=O)CCC(=O)N2CCC(C(N)=O)CC2)cc1 | -9 | 5 | -2 | 29* | -3
